Test results published in PubChem BioAssay.
Active and inactive are the calls of the source. Unless noted, the rule behind the calls is not given here.

What was measured:
[1] = system: Wnt5a (protein binding on small-molecule microarray); test: Wnt5a binders on small-molecule microarray, primary screen, biophysical, 635/667 nm fluorescence (AID 1142); conditions: 635 nm fluorescence, higher = more signal;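 note: fluorescence read at 667 nm with signal to noise per printed feature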
[2] = cell viability in Huh7 cells, primary screen, cytotoxicity control for HCV replication inhibitor project, CellTiter-Glo luminescence, basal, 48 h (AID 1143); conditions: Huh7 HCV replicon, higher = more signal, called active from +8 up or from −8 down;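 note: Huh7 hepatoma cells carrying a hepatitis C replication reporter with no stimulus; test concentration not given here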
[3] = P. aeruginosa biofilm formation inhibitors, primary screen, PAO1 strain, BacTiter-Glo luminescence, LB-PBS (AID 1144); conditions: 12 h, higher = more signal
[4] = CREB reporter modulators without forskolin, primary screen, cell-based, PC12, CRE-LacZ reporter, unstimulated (AID 1145); conditions: no forskolin, luminescence, 4.5 h, higher = more signal, called active from +8 up or from −8 down
[5] = CREB reporter modulators under forskolin, primary screen, cell-based, PC12, CRE-LacZ reporter, forskolin-stimulated (AID 1146); conditions: luminescence, 4.5 h, higher = more signal, called active from +8 up or from −8 down;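 note: PC12 cells with 6xCRE LacZ reporter stimulated by forskolin 10 µM; beta-galactosidase reporter signal reflecting CREB driven transcription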
[6] = molecular target: Streptavidin (Streptomyces avidinii) (UniProt P22629); test: streptavidin binders on small-molecule microarray, primary screen, artefact control for SMM compound annotation, biophysical, 635/667 nm fluorescence (AID 1147); conditions: streptavidin binding, higher = more signal;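 note: signal reflects streptavidin binding to arrayed compounds as a control protein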
[7] = small-molecule binders of probe aInhba, primary screen, biochemical, small-molecule microarray, 635/667 nm fluorescence (AID 1148); conditions: higher = more signal;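 note: score merges 667nm spot fluorescence with signal-to-noise for antibody binding to printed compounds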
[8] = molecular target: Torsin-1A (Homo sapiens) (UniProt O14656); test: torsin A binders from cell lysate, primary screen, small-molecule microarray, wild-type, 635/667 nm (AID 1149); conditions: COS7 hTOR1A-WT lysate, 635 nm fluorescence, higher = more signal
[9] = molecular target: Torsin-1A (Homo sapiens) (UniProt O14656); test: small-molecule binders of mutant TOR1A in lysate, primary screen, cell lysate, small-molecule microarray, COS7 lysate, 635/667 nm fluorescence (AID 1150); conditions: COS7 hTOR1A mutant lysate, 635 nm fluorescence, higher = more signal;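 note: score pools 667 nm emission and signal to noise measuring lysate protein binding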
[10] = system: Sonic hedgehog protein (Shh); test: small-molecule binders of Shh protein, primary screen, biochemical, small-molecule microarray, 635/667 nm fluorescence (AID 1151); conditions: small-molecule microarray binding, 635 nm fluorescence; higher = more signal;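 note: Shh protein binding to compounds spotted on small-molecule microarray slides; score combines spot fluorescence intensity with signal-to-noise across triplicate slides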

Chain of Streptavidin (Streptomyces avidinii) (P22629 whole entry, looked up): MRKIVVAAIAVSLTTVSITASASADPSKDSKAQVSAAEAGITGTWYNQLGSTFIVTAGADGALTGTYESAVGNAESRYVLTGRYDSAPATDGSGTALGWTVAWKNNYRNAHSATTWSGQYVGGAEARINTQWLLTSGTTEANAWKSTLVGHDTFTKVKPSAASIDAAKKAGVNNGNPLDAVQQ
Chain of Torsin-1A (Homo sapiens) (O14656 whole entry, looked up): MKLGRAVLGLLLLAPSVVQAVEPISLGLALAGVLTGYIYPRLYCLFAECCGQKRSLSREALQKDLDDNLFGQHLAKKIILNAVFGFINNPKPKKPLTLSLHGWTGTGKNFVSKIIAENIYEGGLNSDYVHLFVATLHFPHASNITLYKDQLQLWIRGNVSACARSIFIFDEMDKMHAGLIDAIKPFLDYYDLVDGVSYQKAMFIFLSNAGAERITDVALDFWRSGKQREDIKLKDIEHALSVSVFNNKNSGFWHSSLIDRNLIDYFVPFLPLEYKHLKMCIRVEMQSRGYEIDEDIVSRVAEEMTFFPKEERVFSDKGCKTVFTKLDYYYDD

CCCCCN1CC=CC23O[C@@H]4/C=C\CCCOC(=O)C4[C@H]2C(=O)N(C(C)CO)[C@@H]3C1=O (stereo not given in full)
composite z-score [1]: -0.917
z-score [2]: 0.194 (inactive)
z-score [3]: -1.24 (inactive)
z-score [4]: -1.43 (inactive)
z-score [5]: -1.24 (inactive)
composite z-score [6]: -0.783
composite z-score [7]: -0.128
composite z-score [8]: -3.18
composite z-score [9]: -2.48
composite z-score [10]: 0.0074

C=CCC(OC(C)=O)[C@@H]1[C@@H](N(Cc2ccc(-c3cccc(C(F)(F)F)c3)o2)C(=O)Cc2ccc(OC)cc2)c2cc(OCCCO)ccc2N1C(=O)c1ccc(-c2ccccc2)cc1 (stereo not given in full)
composite z-score [1]: 0.0179
z-score [2]: -1.28 (inactive)
z-score [3]: 0.198 (inactive)
z-score [4]: 1.15 (inactive)
z-score [5]: 0.393 (inactive)
composite z-score [6]: 1.31
composite z-score [7]: 0.153
composite z-score [8]: -0.368
composite z-score [9]: -0.38
composite z-score [10]: 0.439

NC(=O)[C@H]1[C@@H]2C(=O)O[C@@H](c3ccccc3)[C@@H](c3ccccc3)N2[C@@H](c2ccc(OCCO)cc2)[C@]12C(=O)Nc1ccc(C#CCCO)cc12
composite z-score [1]: 0.262
z-score [2]: -0.532 (inactive)
z-score [3]: -0.311 (inactive)
z-score [4]: -0.465 (inactive)
z-score [5]: 0.776 (inactive)
composite z-score [6]: 0.617
composite z-score [7]: 0.136
composite z-score [8]: 0.579
composite z-score [9]: 0.331
composite z-score [10]: 0.177

CN1C2C=C(CCCO)C(C3C(=O)N(C(N)=O)C(=O)C32)C1C1CC1 (stereo not given)
composite z-score [1]: -0.173
z-score [2]: -0.122 (inactive)
z-score [3]: 0.57 (inactive)
z-score [4]: 0.522 (inactive)
z-score [5]: 0.373 (inactive)
composite z-score [6]: -0.0742
composite z-score [7]: -0.0963
composite z-score [8]: 0.0337
composite z-score [9]: 0.143
composite z-score [10]: 0.316

CCCC=C(CCC)[C@@H](NS(=O)(=O)c1ccc(C(F)(F)F)cc1)c1ccccc1
composite z-score [1]: 0.001
z-score [2]: -1.09 (inactive)
z-score [3]: -0.869 (inactive)
z-score [4]: -0.565 (inactive)
z-score [5]: 1.32 (inactive)
composite z-score [6]: 0.578
composite z-score [7]: 0.156
composite z-score [8]: -0.0214
composite z-score [9]: -0.0562
composite z-score [10]: 0.108

COc1ccc([Si](C)(C)[C@@H]2[C@@H](CC(=O)N3Cc4ccccc4C[C@H]3CO)O[C@]3(C(=O)N(Cc4ccc(N5C(=O)c6cccc7cccc5c67)cc4)c4ccccc43)[C@H]2C)cc1
composite z-score [1]: 0.453
z-score [2]: -2.28 (inactive)
z-score [3]: -0.334 (inactive)
z-score [4]: 2.34 (inactive)
z-score [5]: 0.972 (inactive)
composite z-score [6]: 0.29
composite z-score [7]: 0.0319
composite z-score [8]: 0.645
composite z-score [9]: 0.592
composite z-score [10]: 1.69

CN(C)C(=O)[C@@]1(Cc2ccccc2)N=C(c2ccc(OCCCO)cc2)O[C@H]1c1ccccc1
composite z-score [1]: 0.87
z-score [2]: -3.42 (inactive)
z-score [3]: -0.315 (inactive)
z-score [4]: 0.195 (inactive)
z-score [5]: -0.925 (inactive)
composite z-score [6]: 1.29
composite z-score [7]: 0.715
composite z-score [8]: 0.435
composite z-score [9]: 0.0678
composite z-score [10]: 0.141

C[C@@H]1NC(=O)[C@@H](Cc2ccccc2)NC(=O)[C@@]23C(=O)N[C@@H](Cc4ccccc4)C2[C@H](C)[C@@]2(C)O[C@H]2C3/C=C/C/C=C\CNC1=O (stereo not given in full)
composite z-score [1]: -0.186
z-score [2]: 0.15 (inactive)
z-score [3]: 0.111 (inactive)
z-score [4]: 3.57 (inactive)
z-score [5]: 0.272 (inactive)
composite z-score [6]: -0.963
composite z-score [7]: -0.187
composite z-score [8]: 0.406
composite z-score [9]: 0.32
composite z-score [10]: 1.45

[N-]=[N+]=Nc1ccccc1C[C@]1(C(=O)NCCN2CCOCC2)COC(c2ccc(OCCCO)cc2)=N1
composite z-score [1]: 0.898
z-score [2]: -1.06 (inactive)
z-score [3]: 0.783 (inactive)
z-score [4]: 0.754 (inactive)
z-score [5]: 1.45 (inactive)
composite z-score [6]: 1.25
composite z-score [7]: 0.0497
composite z-score [8]: 0.707
composite z-score [9]: 1.75
composite z-score [10]: 0.0324

O=C1N(CCS(=O)(=O)c2ccccc2)c2ccccc2[C@H]2OC(c3ccc(OCCCO)cc3)=N[C@@]12Cc1ccccc1
composite z-score [1]: 0.636
z-score [2]: -3.51 (inactive)
z-score [3]: 0.582 (inactive)
z-score [4]: 5.87 (inactive)
z-score [5]: -1.86 (inactive)
composite z-score [6]: 0.274
composite z-score [7]: 0.397
composite z-score [8]: 1.08
composite z-score [9]: 1.07
composite z-score [10]: 1.74

COCCOC(=O)N1C(=O)[C@@]2(c3cc(C#CCCO)ccc31)[C@H](C(=O)Nc1nc3ccccc3s1)[C@H]1C(=O)O[C@H](c3ccccc3)[C@H](c3ccccc3)N1[C@@H]2c1ccc(O)cc1
composite z-score [1]: 0.73
z-score [2]: -1.16 (inactive)
z-score [3]: 0.263 (inactive)
z-score [4]: -0.168 (inactive)
z-score [5]: 2.14 (inactive)
composite z-score [6]: 0.809
composite z-score [7]: 0.279
composite z-score [8]: 0.772
composite z-score [9]: 0.833
composite z-score [10]: 1.06

CCCCNC(=O)c1ccc(C#CC(C)(C)C)c(OC(C)=O)c1
composite z-score [1]: 0.0744
z-score [2]: -1.7 (inactive)
z-score [3]: -0.245 (inactive)
z-score [4]: 1.78 (inactive)
z-score [5]: -0.512 (inactive)
composite z-score [6]: 1.01
composite z-score [7]: -0.21
composite z-score [8]: 0.121
composite z-score [9]: 0.686
composite z-score [10]: 0.804

COC(=O)[C@@]1(Cc2ccc(F)cc2)[C@H]2c3cc(C(=O)N4CCCC4)n(Cc4ccc(C)c(F)c4F)c3C[C@H]2CN1C(=O)c1ccccc1
composite z-score [1]: -0.175
z-score [2]: -0.944 (inactive)
z-score [3]: -0.298 (inactive)
z-score [4]: 1.15 (inactive)
z-score [5]: -0.177 (inactive)
composite z-score [6]: -0.286
composite z-score [7]: 0.12
composite z-score [8]: -0.259
composite z-score [9]: -0.407
composite z-score [10]: -0.472

COCCOC(=O)N1C(=O)[C@@]2(c3ccccc31)[C@H](C(=O)NC[C@H](O)c1ccccc1)[C@H]1C(=O)O[C@H](c3ccccc3)[C@H](c3ccccc3)N1[C@@H]2c1ccc(O)cc1
composite z-score [1]: 0.852
z-score [2]: -1.98 (inactive)
z-score [3]: -0.193 (inactive)
z-score [4]: 0.155 (inactive)
z-score [5]: 2.34 (inactive)
composite z-score [6]: 1.09
composite z-score [7]: 0.106
composite z-score [8]: 0.877
composite z-score [9]: 0.383
composite z-score [10]: 1.74

COCCOC(=O)N1C(=O)[C@@]2(c3cc(C#CC4=CCCCC4)ccc31)[C@H](c1ccccc1OCCO)N1[C@H](c3ccccc3)[C@H](c3ccccc3)OC(=O)[C@H]1[C@@H]2C(=O)N1CCN(c2ncccn2)CC1
composite z-score [1]: 0.471
z-score [2]: -4.96 (inactive)
z-score [3]: -1.23 (inactive)
z-score [4]: -1.28 (inactive)
z-score [5]: -0.752 (inactive)
composite z-score [6]: 0.407
composite z-score [7]: 0.181
composite z-score [8]: 0.0128
composite z-score [9]: 0.202
composite z-score [10]: 0.942
